# Measurements published in PubChem BioAssay (EPA / NIEHS).
# Records with an inconclusive call do not appear. A structure can be active in one record and inactive in another. Activity calls are given as the source filed them. How the source made its calls, unless noted: active means hit-call score of the fitted dose curve at least 0.9, where 1 is the maximum; inconclusive means response in the unintended direction; inactive means score below 0.9.
# Legend:
# [1] = IUF_NPC4_neurite_length_120hr: Leibniz Research Institute for Environmental Medicine (IUF) 120-hour Neuronal Morphology Assay for Neurite Length (NPC4) (AID 2284302; active means hit-call score of the fitted dose curve at least 0.9, where 1 is the maximum; inactive means score below 0.9)
# Procedure, shortened: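 Read-out is mean neurite length in µm of TUBB3-positive neurons, skeletonized from high-content fluorescence images after 120 h. Single 0.3 mm primary human neural progenitor spheres differentiated on poly-D-lysine/laminin under continuous compound exposure; DMSO was baseline.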
# [2] = IUF_NPC4_neurite_area_120hr: Leibniz Research Institute for Environmental Medicine (IUF) 120-hour Neuronal Morphology Assay for Neurite Area (NPC4) (AID 2284305)
# Procedure, shortened: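 Neurite area is read out as the mean pixel area, excluding nuclei, of skeletonized TUBB3-positive neurons imaged after 120 h. Primary human neural progenitor spheres differentiated on poly-D-lysine/laminin with compound present from day 0. Activity was referenced to DMSO controls.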
# [3] = IUF_NPC2-5_cytotoxicity_72hr: Cytotoxicity Assessment at 72 hours in the Leibniz Research Institute for Environmental Medicine (IUF) Neural Progenitor Cell Migration and Differentiation Assay for Cytotoxicity (NPC2-5) (AID 2284306);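 further: LDH release into supernatant measured by resorufin fluorescence marking membrane damage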
# Procedure, shortened: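 Membrane integrity loss was scored from fluorescence (RFU) of resorufin generated by LDH in culture supernatant, 72 h after dosing. Differentiating human progenitor spheres received seven serial compound concentrations alongside a solvent control.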
# [4] = IUF_NPC2-5_cytotoxicity_120hr: Cytotoxicity Assessment at 120 hours in the Leibniz Research Institute for Environmental Medicine (IUF) Neural Progenitor Cell Migration and Differentiation Assay (NPC2-5) (AID 2284307);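 on AC50: LDH released into supernatant as membrane damage marker via resorufin fluorescence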
# Procedure, shortened: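 Membrane-integrity loss is quantified by LDH in supernatant after five days of exposure of migrating, differentiating human fetal NPC spheres; seven serially diluted concentrations are tested with DMSO kept at or below 0.1%.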
# [5] = IUF_NPC2-5_cell_number_120hr: Cell Number Assessment at 120 hours in the Leibniz Research Institute for Environmental Medicine (IUF) Neural Progenitor Cell Migration and Differentiation Assay (NPC2-5) (AID 2284308; active means hit-call score of the fitted dose curve at least 0.9, where 1 is the maximum; inactive means score below 0.9;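 further: count of Hoechst-stained nuclei in migration zone around plated human neural progenitor spheres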)
# Procedure, shortened: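 Seven-point serial dilutions plus solvent control were applied to plated 0.3 mm hNPC spheres at differentiation start, with medium half-replaced at day 3. Nuclei positive for Hoechst in the migration zone were enumerated at 120 h.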
# [6] = IUF_NPC2-5_viability_120hr: Viability Assessment at 120 hours in the Leibniz Research Institute for Environmental Medicine (IUF) Neural Progenitor Cell Migration and Differentiation Assay (NPC2-5) (AID 2284312; active means hit-call score of the fitted dose curve at least 0.9, where 1 is the maximum; inactive means score below 0.9)
# Procedure, shortened: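 Alamar blue resorufin fluorescence read after 5 days of differentiation, with compound present from day 0 and replenished at day 3. Primary hNPC spheres on laminin-coated plates, 37C; seven concentrations plus solvent control, fitted against DMSO.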
# [7] = CCTE_Mundy_HCI_iCellGluta_NOG_NeuriteLength: CCTE's Neurite Outgrowth Assay in iCellGluta cells for Neurite Length, Mundy Lab (AID 2284318)
# Procedure, shortened: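 Automated high-content imaging of betaIII-tubulin (Alexa Fluor-488) and Hoechst-stained cells gave neurite length, normalized to the DMSO baseline.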
# [8] = IUF_NPC1_cytotoxicity_72hr: Cytotoxicity Assessment at 72 hours in the Leibniz Research Institute for Environmental Medicine (IUF) Neural Progenitor Cell Proliferation Assay (NPC1) (AID 2284332);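 further: rising LDH signal means more cytotoxicity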
# Procedure, shortened: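 hNPC spheres (fetal brain, gestational week 16-19) grown under proliferative EGF/FGF conditions, pH 7.2-7.6, were treated continuously for 72 h. Cytotoxicity came from LDH-coupled resazurin fluorescence in each well's supernatant.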
# [9] = CCTE_Deisenroth_5AR_NBTE_donor: CCTE's 5alpha-reductase NanoBRET Target Engagement Assay […], Deisenroth Lab (AID 2284319; active means hit-call score of the fitted dose curve at least 0.9, where 1 is the maximum; inactive means score below 0.9); settings: actives raise or lower the signal
# Procedure, shortened: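 HEK293T cells transiently expressing SRD5A2-NanoLuc, exposed 5 h to chemicals (8 points, 10 nM - 29.9 uM), with testosterone tracer for the final 2 h. Donor luminescence at 460 nm read after Nano-Glo substrate plus extracellular NanoLuc inhibitor; bidirectional fit versus DMSO.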
# IYD (gene 389434) = experiment: CCTE_GLTED_hIYD: CCTE's human Iodotyrosine Deiodinase (xIYD) Inhibition Assay, Great Lakes Toxicology and Ecology Division (GLTED) Lab (AID 2284317);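 further: cell-free human IYD enzyme made in baculovirus insect cells; iodide freed from monoiodotyrosine measured by cerium arsenite color change at 420 nm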
# Procedure, shortened: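 First, recombinant human IYD (baculovirus-insect cells), MIT and chemical incubated 3 h. Next, iodide isolated on Dowex. Finally, Sandell-Kolthoff rate read at 420 nm, with platewise normalization to MNT and solvent controls.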
# [10] = tested on: Brachyury (BRA) Protein Expression, Deisenroth Lab, TBXT (gene 6862); experiment: CCTE_Deisenroth_DEVTOX-GLR_legacy_Bra: (Legacy) CCTE's DevTox GLR-Endo Assay Evaluation of Brachyury (BRA) Protein Expression, Deisenroth Lab (AID 2284329; active means hit-call score of the fitted dose curve at least 0.9, where 1 is the maximum; inactive means score below 0.9)
# Procedure, shortened: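 Human pluripotent RUES2-GLR line was exposed twice during 48 h differentiation to a 10-point series, 1 nM - 200 uM. Fraction of Bra-positive cells was scored by imaging against pluripotent baseline and fitted after 0.2% DMSO subtraction.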
# [11] = CCTE_Deisenroth_DEVTOX-GLR_legacy_CellCount: (Legacy) Viability Assessment in CCTE's DevTox GLR-Endo Assay, Deisenroth Lab (AID 2284331; active means hit-call score of the fitted dose curve at least 0.9, where 1 is the maximum; inactive means score below 0.9); settings: actives raise or lower the signal
# Procedure, shortened: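 Human pluripotent RUES2-GLR cells differentiated 48 h with two 24-h-interval exposures, 10-point 1 nM–200 uM series, 0.2% DMSO. Fixed nuclei counted by high-content imaging (5 fields/well); bidirectional fit vs DMSO, n≥4.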
# [12] = TAMU_PeakParms_SingleDonor1434_Asystole: Texas A&M University (TAMU) 1.5-hr Human Induced Pluripotent Stem Cell (iPSC)-derived Cardiomyocytes Calcium (Ca+2) Flux Assay for Cardiotoxicity: Asystole (quiescence of beating) (AID 2284328)
# Procedure, shortened: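 Average Ca2+-flux peak frequency (beats/s) was recorded in single-donor iPSC-derived cardiomyocytes after 90 min exposure (0.2–100 uM final, 0.5% DMSO). Asystole POD set as EC95 against DMSO, no preprocessing.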
# [13] = VALA_TUBHUV_Agonist_CellCount: Viability Assessment in the VALA Sciences human Umbilical Vein Endothelial Tubule Formation (TUBHUV) Agonism Assay (AID 2284309)
# Procedure, shortened: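 HUVEC co-cultured 1:3 with HDF for 3 days in 10 ng/ml VEGF, then compounds added in VEGF medium for a further 3 days (72 h). Nuclear-stain/CD31 imaging cell count. Positive-direction fit versus 0.1% DMSO vehicle.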
# [14] = VALA_TUBIPS_Antagonist_TubuleLength: VALA Sciences human iPS-derived Endothelial Tubule Formation (TUBIPS) Antagonist Assay (AID 2284313)
# Procedure, shortened: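 Cells grown 3 days with 10 ng/ml VEGF, then exposed to compounds in VEGF medium for another 3 days. After fixation, nuclear stain and CD31 immunofluorescence imaging gave mean total tubule length against 0.1% DMSO; suramin (100 uM) inhibition control.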
# [15] = VALA_MIGHUV2_CellCount: Viability Assessment in the VALA Sciences human Umbilical Vein Endothelial Cell Migration (MIGHUV) Assay, Area of Scratch Wound after Recovery (AID 2284314)
# Procedure, shortened: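 Scratch-wounded HUVEC monolayers received test chemical within 30 min, 6-point concentration response in triplicate, 0.1 % DMSO vehicle. After 24 h wound recovery, fixed cells were Hoechst-stained and nuclei imaged; loss of signal versus DMSO indicates reduced viability.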
# [16] = VALA_MIGHUV2_Bcatenin: VALA Sciences human Umbilical Vein Endothelial Cell Migration (MIGHUV) Assay, Nuclear Translocation of beta-Catenin after Recovery (AID 2284315)
# Procedure, shortened: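 HUVEC (4000 cells/well) scratch-wounded, dosed within 30 min over 6 concentrations in triplicate, recovered 24 h. After fixation, Hoechst and anti-beta-catenin immunofluorescence imaged for nuclear CTNB. Gain of signal versus 0.1% DMSO.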
# [17] = VALA_MIGHUV2_WoundArea: VALA Sciences human Umbilical Vein Endothelial Cell Migration (MIGHUV) Assay, Area of Scratch Wound after Recovery (AID 2284316)
# Procedure, shortened: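 HUVEC seeded at 9000 cells/well, scratched after 24 h; test chemical added within 30 min, 6-point concentration response in triplicate (0.1% DMSO vehicle). After 24 h wound recovery, cells fixed and Hoechst-stained nuclei in wound area imaged; Cytochalasin D reference control.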
# [18] = VALA_TUBHUV_Antagonist_CellCount: Viability Assessment in the VALA Sciences human Umbilical Vein Endothelial Tubule Formation (TUBHUV) Antagonism Assay (AID 2284310)
# Procedure, shortened: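 HUVEC co-cultured with HDF (1:3) 3 days in 10 ng/ml VEGF, then 3 days with compounds in VEGF medium. Fixed, nuclear stain and CD31 immunofluorescence, imaged; cell counts fitted versus 0.1% DMSO, loss of signal read as lower viability.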
# [19] = IUF_NPC5_oligodendrocyte_differentiation_120hr: Leibniz Research Institute for Environmental Medicine (IUF) 120-hour Oligodendrocyte Differentiation Assay (NPC5) (AID 2284304);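 further: primary human fetal neural progenitor spheres plated to migrate and differentiate; share of O4-positive cells among Hoechst nuclei found by CNN image analysis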
# Procedure, shortened: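 After plating on poly-D-lysine/laminin, fetal-derived hNPC spheres differentiated for 120 h at 37C in compound-containing N2 medium, refreshed by half on day 3. O4 immunostaining over Hoechst nuclei in the migration zone gave oligodendrocyte percentage relative to DMSO.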
smiles,measurement,setting,value
O=C1O[C@H]([C@@H](O)CO)C(O)=C1O,outcome,[1],inactive
same,outcome,[2],inactive
same,outcome,[3],inactive
same,outcome,[4],inactive
same,outcome,[5],inactive
same,outcome,[6],inactive
same,outcome,[7],inactive
same,outcome,[8],inactive
CN1C(=O)CC[C@H]1c1cccnc1,outcome,[9],inactive
CC(C)(C)c1csc(-c2cc3cc(OCc4ccccc4CC(=O)O)ccc3o2)n1,AC50,IYD (gene 389434),68.7 µM (active)
CCOC(=O)O[C@H](C)OC(=O)c1ccc2c(c1)cc(C(=O)NC1CCN(C(C)C)CC1)n2Cc1cc(-c2ccc(Cl)s2)on1,AC50,IYD (gene 389434),56.4 µM (active)
Clc1cc(Cl)c2c(c1)N=C1CCCCCN1C2,outcome,IYD (gene 389434),inactive
CCCCOC(=O)c1ccc(O)cc1,AC50,[10],100 µM (active)
same,AC50,[11],38.2 µM (active)
CN(C)c1ccc(C(=C2C=CC(=[N+](C)C)C=C2)c2ccc(N(C)C)cc2)cc1,outcome,IYD (gene 389434),inactive
same,AC50,[9],12.6 µM (active)
same,AC50,[12],0.589 µM (active)
CCCOC(=O)c1cc(O)c(O)c(O)c1,outcome,[12],inactive
NCc1cccc(C2CCN(C(=O)c3ccc(C#Cc4ccccc4F)o3)CC2)c1,outcome,[9],inactive
CN1C(=O)N(c2ccccc2Br)Cc2cnc(Nc3ccc4c(c3)OCC(CO)O4)nc21 (stereo not drawn),outcome,[9],inactive
CCCCCCCCOC(=O)c1cc(O)c(O)c(O)c1,AC50,[13],76.4 µM (active)
same,outcome,[14],inactive
same,outcome,[15],inactive
same,AC50,[16],79.9 µM (active)
same,outcome,[17],inactive
same,AC50,IYD (gene 389434),77 µM (active)
same,AC50,[9],74.7 µM (active)
O=C(Nc1ccc(Cl)cc1)Nc1ccc(Cl)c(Cl)c1,outcome,[13],inactive
same,outcome,[18],inactive
same,outcome,[14],inactive
same,outcome,[15],inactive
CN(C[C@@H](CC[N+]12CCC(C3CCCCC3)(CC1)CC2)c1ccc(Cl)c(Cl)c1)C(=O)c1cc(C(F)(F)F)cc(C(F)(F)F)c1,AC50,IYD (gene 389434),45.2 µM (active)
same,AC50,[9],19.7 µM (active)
CCN(Cc1cccc(S(=O)(=O)O)c1)c1ccc(C(=C2C=CC(=[N+](CC)Cc3cccc(S(=O)(=O)O)c3)C=C2)c2ccccc2S(=O)(=O)[O-])cc1,AC50,IYD (gene 389434),100 µM (active)
same,outcome,[9],inactive
c1ccc2ccccc2c1,outcome,[12],inactive
O=c1[nH]sc2ccccc12,AC50,[9],81.2 µM (active)
COc1cc(C(=O)NC2CCN(C)CC2)ccc1Nc1ncc2c(n1)N(C1CCCC1)CC(F)(F)C(=O)N2C,outcome,[9],inactive
Cc1oc2c(NC(=O)c3c(Cl)cccc3Cl)cccc2c1C(C)(C)O,outcome,IYD (gene 389434),inactive
CCN(CC)C(=O)c1cc(S(=O)(=O)Cc2ccccc2)c(N2CCC(c3ccccc3)CC2)cc1N(CC)CCN(C)C,AC50,[9],10 µM (active)
same,outcome,[9],inactive
O=C(O)Cc1cc(I)c(Oc2ccc(O)c(I)c2)c(I)c1,AC50,[9],28.2 µM (active)
CCCCCCCCCCCC[N+](C)(C)C,outcome,IYD (gene 389434),inactive
CCCCCCCCCCCO,outcome,[9],inactive
OCCO,outcome,[10],inactive
same,outcome,[11],inactive
CC(C)(c1cc(Br)c(O)c(Br)c1)c1cc(Br)c(O)c(Br)c1,AC50,[1],3.33 µM (active)
same,AC50,[19],0.628 µM (active)
same,AC50,[2],5.13 µM (active)
same,AC50,[3],4.45 µM (active)
same,AC50,[4],3.04 µM (active)
same,AC50,[5],2.79 µM (active)
same,AC50,[6],2.94 µM (active)
same,AC50,IYD (gene 389434),66.2 µM (active)
same,outcome,[12],inactive
same,outcome,[8],inactive
CO[C@H]1/C=C/O[C@@]2(C)Oc3c(C)c(O)c4c(O)c(c(/C=N/N5CCN(C)CC5)c(O)c4c3C2=O)NC(=O)/C(C)=C\C=C\[C@H](C)[C@H](O)[C@@H](C)[C@@H](O)[C@@H](C)[C@H](OC(C)=O)[C@@H]1C,AC50,[9],50 µM (active)
same,AC50,[10],89.7 µM (active)
CC/C(=C(/CC)c1ccc(O)cc1)c1ccc(O)cc1,outcome,[12],inactive
same,AC50,[10],1.3 µM (active)
same,AC50,[11],1.54 µM (active)
O=c1c(-c2ccc(O)cc2)coc2cc(O)cc(O)c12,outcome,IYD (gene 389434),inactive
same,outcome,[9],inactive
